Here are results for five compounds from publication PMC11062922 (Nature Chemical Biology, 2023).

Structures are written as SMILES.

One experiment deals with MAP2K2. Set-up: species or system human, MV4-11 + K-562 + COLO205 + SK-N-BE2 + OVCAR-8. Particulars: read-out: apparent Kd; compound concentrations:100 nM and 1000 nM (sheet 'Samples'); n = 1.
Regarding `Nc1nc(-c2ccc(F)cc2)c(-c2ccc3ncccc3n2)s1` [GW785804X], the potency estimated from few doses was 2060 nM.

Regarding `COc1ccccc1-c1cc(/C=C2\C(=O)Nc3ncc(Br)cc32)cc(Br)c1O` [GW442130X], the potency estimated from few doses was 1580 nM.

On to `Cc1cc(Nc2nc(-c3cccc(C)n3)nc3ccccc23)ccn1` [GW872411X], for which the potency estimated from few doses is 1690 nM.

The next experiment deals with MAPKAPK2. Details: species or system human, MV4-11 + K-562 + COLO205 + SK-N-BE2 + OVCAR-8. Conditions: read-out: apparent Kd; compound concentrations:100 nM and 1000 nM (sheet 'Samples'); n = 1.
Consider `Nc1nc(-c2ccc(F)cc2)c(-c2ccc3ncccc3n2)s1` [GW785804X], for which the potency estimated from few doses was 1410 nM.

For `Cl.Cl.Oc1cc(-c2nc(-c3ccccc3)[nH]c2-c2ccncc2)ccc1Cl.Oc1cc(-c2nc(-c3ccccc3)[nH]c2-c2ccncc2)ccc1Cl` [SB-386023-B], the potency estimated from few doses was 1700 nM.

Turning to `c1ccc(-c2n[nH]cc2-c2ccnc3ccccc23)nc1` [GW271431X], the potency estimated from few doses was 1680 nM.
